Several values for one entry are separate records, joined by “and”; a condition that tells them apart may be missing. Identical values can stand only once. Out of some 5,500 compounds screened, about 2,000 (36%) were called active. Roughly 18% stayed inconclusive and do not appear here. No stated cut-off is given here; in the data, active means normalized growth mostly below about 0.91 (no sharp cut-off); inconclusive means no clear call, values can overlap the other calls; inactive means mostly above about 0.92. Some of the results follow.
Assay: chemical genetic growth profiling, strain panel (AID 1159580);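 further: tested at 20 µM; growth read once vehicle control cultures reached saturation at 30 °C; 1 = growth at the plate median or of vehicle wells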
Conditions: S. cerevisiae deletion strains, growth OD

Measured: normalized growth

NCC(O)CC(=O)O (centres undefined)
inactive: locus YAL021C, strain ccr4, stronger effect = lower value 1.01 | locus YAL026C, strain drs2, stronger effect = lower value 0.967 | locus YAL030W, strain snc1, stronger effect = lower value 0.98 | locus YBL061C, strain skt5, stronger effect = lower value 0.986 | locus YBR009C, strain hhf1, stronger effect = lower value 0.962 | locus YBR021W, strain FUR4, stronger effect = lower value 0.999 | locus YBR023C, strain chs3, stronger effect = lower value 0.994 | locus YBR171W, strain sec66, stronger effect = lower value 0.989 | locus YBR229C, strain ROT2, stronger effect = lower value 1.01 | locus YBR231C, strain swc5, stronger effect = lower value 0.995 | locus YBR279W, strain paf1, stronger effect = lower value 0.991 | locus YCL011C, strain gbp2, stronger effect = lower value 0.966 | locus YCL016C, strain dcc1, stronger effect = lower value 0.994 | locus YCL029C, strain bik1, stronger effect = lower value 0.992 | locus YCL061C, strain MRC1, stronger effect = lower value 0.995 | locus YCL069W, strain vba3, stronger effect = lower value 0.984 | locus YCR088W, strain abp1, stronger effect = lower value 0.977 | locus YDL005C, strain med2, stronger effect = lower value 0.969 | locus YDL035C, strain GPR1, stronger effect = lower value 1.01 | locus YDL040C, strain nat1, stronger effect = lower value 0.991 | locus YDL074C, strain BRE1, stronger effect = lower value 1.01 | locus YDL101C, strain DUN1, stronger effect = lower value 1.01 | locus YDL134C, strain PPH21, stronger effect = lower value 1.01 | locus YDL185W, strain tfp1, stronger effect = lower value 0.994 | locus YDL192W, strain arf1, stronger effect = lower value 0.997 | locus YDR001C, strain nth1, stronger effect = lower value 0.977 | locus YDR069C, strain doa4, stronger effect = lower value 1.04 | locus YDR101C, strain arx1, stronger effect = lower value 1.02 | locus YDR137W, strain rgp1, stronger effect = lower value 0.988 | locus YDR159W, strain sac3, stronger effect = lower value 0.968 | locus YDR162C, strain NBP2, stronger effect = lower value 1.02 | locus YDR195W, strain ref2 0.951 | locus YDR297W, strain sur2, stronger effect = lower value 0.986 | locus YDR318W, strain mcm21, stronger effect = lower value 1.01 | locus YDR334W, strain swr1, stronger effect = lower value 0.975 | locus YDR335W, strain msn5, stronger effect = lower value 0.988 | locus YDR388W, stronger effect = lower value 0.999 | locus YDR392W, strain spt3, stronger effect = lower value 0.892 | locus YDR502C, strain sam2, stronger effect = lower value 0.991 | locus YEL003W, strain gim4, stronger effect = lower value 0.964 | locus YEL037C, strain rad23, stronger effect = lower value 0.977 | locus YEL061C, strain CIN8 (second series), stronger effect = lower value 0.966 | locus YEL061C, strain CIN8, stronger effect = lower value 1.01 | locus YER015W, strain faa2, stronger effect = lower value 0.986 | locus YER016W, strain bim1, stronger effect = lower value 0.983 | locus YER110C, stronger effect = lower value 1 | locus YER111C, strain swi4, stronger effect = lower value 0.974 | locus YER155C, strain BEM2 (second series), stronger effect = lower value 0.997 | locus YER155C, strain BEM2, stronger effect = lower value 1.01 | locus YER167W, strain BCK2, stronger effect = lower value 1.01 | locus YFR010W, strain ubp6, stronger effect = lower value 0.973 | locus YGL078C, strain dbp3, stronger effect = lower value 0.994 | locus YGL086W, strain mad1, stronger effect = lower value 1 | locus YGL167C, strain pmr1, stronger effect = lower value 0.957 | locus YGL173C, strain kem1, stronger effect = lower value 0.984 | locus YGL227W, strain vid30, stronger effect = lower value 0.955 | locus YGL240W, strain doc1, stronger effect = lower value 0.989 | locus YGL248W, strain PDE1, stronger effect = lower value 1.01 | locus YGL253W, strain hxk2, stronger effect = lower value 0.989 | locus YGR078C, strain PAC10, stronger effect = lower value 1.01 | locus YGR135W, strain pre9, stronger effect = lower value 1 | locus YGR252W, strain gcn5, stronger effect = lower value 0.982 | locus YHR013C, strain ard1, stronger effect = lower value 0.964 | locus YHR027C, strain rpn1, stronger effect = lower value 0.997 | locus YHR030C, strain SLT2, stronger effect = lower value 1.01 | locus YHR079C, strain IRE1 (second series), stronger effect = lower value 1 | locus YHR079C, strain IRE1, stronger effect = lower value 1.03 | locus YHR094C, strain hxt1, stronger effect = lower value 0.988 | locus YHR129C, strain ARP1, stronger effect = lower value 1.01 | locus YHR142W, strain chs7, stronger effect = lower value 1.02 | locus YHR200W, strain rpn10, stronger effect = lower value 0.999 | locus YIL066C, strain RNR3, stronger effect = lower value 1.02 | locus YIL073C, strain SPO22, stronger effect = lower value 1.03 | locus YIL125W, strain kgd1, stronger effect = lower value 1.01 | locus YIR030C, strain dcg1, stronger effect = lower value 1 | locus YJL092W, strain hpr5, stronger effect = lower value 0.99 | locus YJL095W, strain BCK1 (second series), stronger effect = lower value 1.01 | locus YJL095W, strain BCK1, stronger effect = lower value 1.01 and 1.02 | locus YJL115W, strain asf1, stronger effect = lower value 0.981 | locus YJL129C, strain trk1, stronger effect = lower value 0.991 | locus YJL134W, strain LCB3, stronger effect = lower value 1.01 | locus YJL154C, strain vps35, stronger effect = lower value 0.981 | locus YJL164C, strain tpk1, stronger effect = lower value 1.06 | locus YJL166W, strain qcr8, stronger effect = lower value 1.02 | locus YJL168C, strain set2, stronger effect = lower value 0.997 | locus YJL187C, strain SWE1 (second series), stronger effect = lower value 1.02 | locus YJL187C, strain SWE1, stronger effect = lower value 0.994 | locus YJR043C, strain POL32, stronger effect = lower value 1.02 | locus YJR066W, strain TOR1, stronger effect = lower value 0.924

Reference: PubChem BioAssay AID1159580 (chemical genetic matrix, 2015)
